# Data from PubChem BioAssay (NCATS).
# Inconclusive results are not listed. A call without a number means that no potency is given here. Unmarked numbers belong to inactive results. Calls of active or inactive are those of the source. Calls follow the shape of the dose curve; as a rule, active = well fitted curve in the direction sought with a large enough effect; inconclusive = small, poorly fitted or top-dose-only effect, or another doubt; inactive = no such curve, though single readings can be large; an effect the other way counts as inactive or inconclusive.
# Assays:
# MCC-13 = assay: qHTS assay to identify novel small-molecules to repurpose for Merkel cell carcinoma treatment (AID 1296009); conditions: MCC and control cell lines, CellTiter-Glo viability, 72 h; series mostly up to 46 µM; also: nearly all actives have a fitted effect of over 60% in size
# Method in brief: (§1)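 Dose-response viability screen; 72 hr exposure at 37 degree celsius; CellTiter-Glo added, 10 min room temperature, luminescence read; RLUs scaled between no-cell and DMSO wells.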
# MCC-26 = assay: as above; conditions: MCC and control cell lines, CellTiter-Glo viability, 72 h; series mostly up to 46 µM
# Method in brief: as §1
# MKL-1 = assay: as above; conditions: MCC and control cell lines, CellTiter-Glo viability, 72 h; series mostly up to 46 µM
# Method in brief: as §1
# MKL-2 = assay: as above; conditions: MCC and control cell lines, CellTiter-Glo viability, 72 h; series mostly up to 46 µM
# Method in brief: as §1
# UISO = assay: as above; conditions: MCC and control cell lines, CellTiter-Glo viability, 72 h; series mostly up to 46 µM
# Method in brief: as §1
# WaGa = assay: as above; conditions: MCC and control cell lines, CellTiter-Glo viability, 72 h; series mostly up to 46 µM
# Method in brief: as §1
# C33A = assay: Primary qHTS to identify gynecologic anti-cancer compounds using libraries of approved drugs and bioactive compounds (AID 1345084); conditions: Gynecologic cancer cell panel viability, ATPlite luminescence, 48 h; series mostly up to 57.5 µM; also: nearly all actives have a fitted effect of over 55% in size; also: potency is read from the fitted curve at half-maximal effect
# Method in brief: (§2)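 Cells, 1,000 per well, were allowed to settle for 16 h at 37 C before compound addition. Five concentrations were tested for 48 h, and viability was read by ATPlite luminescence after 15 min at room temperature.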
# CAOV3 = assay: as above; conditions: Gynecologic cancer cell panel viability, ATPlite luminescence, 48 h; series mostly up to 57.5 µM
# Method in brief: as §2
# CASKI = assay: as above; conditions: Gynecologic cancer cell panel viability, ATPlite luminescence, 48 h; series mostly up to 57.5 µM
# Method in brief: as §2
# Es-2 = assay: as above; conditions: Gynecologic cancer cell panel viability, ATPlite luminescence, 48 h; series mostly up to 57.5 µM
# Method in brief: as §2
# HeLa = assay: as above; conditions: Gynecologic cancer cell panel viability, ATPlite luminescence, 48 h; series mostly up to 57.5 µM
# Method in brief: as §2
# Hek293T = assay: as above; conditions: Gynecologic cancer cell panel viability, ATPlite luminescence, 48 h, control line for the selectivity index; series mostly up to 57.5 µM
# Method in brief: as §2
# JEG-3 = assay: as above; conditions: Gynecologic cancer cell panel viability, ATPlite luminescence, 48 h; series mostly up to 57.5 µM
# Method in brief: as §2
# OV90 = assay: as above; conditions: Gynecologic cancer cell panel viability, ATPlite luminescence, 48 h; series mostly up to 57.5 µM
# Method in brief: as §2
# PA-1 = assay: as above; conditions: Gynecologic cancer cell panel viability, ATPlite luminescence, 48 h; series mostly up to 57.5 µM
# Method in brief: as §2
# SKOV3 = assay: as above; conditions: Gynecologic cancer cell panel viability, ATPlite luminescence, 48 h; series mostly up to 57.5 µM
# Method in brief: as §2
# Tov-21-G = assay: as above; conditions: Gynecologic cancer cell panel viability, ATPlite luminescence, 48 h; series mostly up to 57.5 µM
# Method in brief: as §2
# Tov112D = assay: as above; conditions: Gynecologic cancer cell panel viability, ATPlite luminescence, 48 h; series mostly up to 57.5 µM
# Method in brief: as §2
# [1] = Drug repurposing screens with cells derived from glioblastoma tumor samples (AID 1345199); conditions: GBM patient neurospheres viability, ATP luminescence, 48 h; also: nearly all actives have a fitted effect of over 40% in size; also: potency is read from the fitted curve at half-maximal effect
# Method in brief: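 Primary testing used CD133+ neurospheres from four GBM patients, seven concentrations, 48 h exposure and ATP-based viability; confirmation added three slower-growing patient lines.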
structure (smiles),measurement,setting,value
O=C1C(CCC(O)c2ccc(F)cc2)C(c2ccc(O)cc2)N1c1ccc(F)cc1 (configuration not stated),Potency,MCC-13,inactive
same,Potency,MCC-26,inactive
same,Potency,MKL-1,inactive
same,Potency,MKL-2,inactive
same,Potency,UISO,inactive
same,Potency,WaGa,inactive
CC1CCN(c2cc(N3CCN(C)CC3)ccc2NC(=O)c2cc(C#N)c[nH]2)CC1,Potency,MCC-13,inactive
same,Potency,MCC-26,inactive
same,Potency,MKL-1,inactive
same,Potency,MKL-2,inactive
same,Potency,UISO,inactive
same,Potency,WaGa,inactive
same,Potency,C33A,inactive
same,Potency,CAOV3,inactive
same,Potency,CASKI,inactive
same,Potency,Es-2,inactive
same,Potency,HeLa,inactive
same,Potency,Hek293T,inactive
same,Potency,JEG-3,inactive
same,Potency,OV90,inactive
same,Potency,PA-1,inactive
same,Potency,SKOV3,inactive
same,Potency,Tov-21-G,inactive
same,Potency,Tov112D,inactive
Cc1ccccc1C(C(=O)NC1CCCCC1)N(C(=O)CNc1ccc(C#N)cc1)c1cccc(F)c1 (configuration not stated),Potency,MCC-13,inactive
same,Potency,MCC-26,inactive
same,Potency,MKL-1,inactive
same,Potency,MKL-2,inactive
same,Potency,UISO,inactive
same,Potency,WaGa,inactive
same,Potency,C33A,inactive
same,Potency,CAOV3,inactive
same,Potency,CASKI,inactive
same,Potency,Es-2,inactive
same,Potency,HeLa,inactive
same,Potency,Hek293T,inactive
same,Potency,JEG-3,inactive
same,Potency,OV90,inactive
same,Potency,SKOV3,inactive
same,Potency,Tov-21-G,inactive
same,Potency,Tov112D,inactive
CC[C@@H]([C@H](C)O)n1ncn(-c2ccc(N3CCN(c4ccc(OCC5CO[C@@](Cn6cncn6)(c6ccc(F)cc6F)C5)cc4)CC3)cc2)c1=O (some centres not stated),Potency,MCC-13,inactive
same,Potency,MCC-26,inactive
same,Potency,MKL-1,inactive
same,Potency,MKL-2,inactive
same,Potency,UISO,inactive
same,Potency,WaGa,inactive
COc1ccc2c(c1)CC[C@H]1[C@@H]2CC[C@]2(C)[C@@H](NCCCCCCN3C(=O)C=CC3=O)CC[C@H]12,Potency,MCC-13,inactive
same,Potency,MCC-26,inactive
same,Potency,MKL-1,inactive
same,Potency,MKL-2,inactive
same,Potency,UISO,inactive
same,Potency,WaGa,inactive
CC(C)(OCc1nn(Cc2ccccc2)c2ccccc12)C(=O)O,Potency,MCC-13,inactive
same,Potency,MCC-26,inactive
same,Potency,MKL-1,inactive
same,Potency,MKL-2,inactive
same,Potency,UISO,inactive
same,Potency,WaGa,inactive
same,Potency,C33A,inactive
same,Potency,CASKI,inactive
same,Potency,Es-2,inactive
same,Potency,HeLa,inactive
same,Potency,Hek293T,inactive
same,Potency,JEG-3,inactive
same,Potency,OV90,inactive
same,Potency,PA-1,inactive
same,Potency,Tov-21-G,inactive
same,Potency,Tov112D,inactive
CCOC(=O)[C@H]1O[C@H]1C(=O)N[C@@H](CC(C)C)C(=O)NCCC(C)C,Potency,MCC-13,inactive
same,Potency,MCC-26,inactive
same,Potency,MKL-1,inactive
same,Potency,MKL-2,inactive
same,Potency,UISO,inactive
same,Potency,WaGa,inactive
COC(=O)[C@H](c1ccccc1Cl)N1CCc2sccc2C1,Potency,MCC-13,inactive
same,Potency,MCC-26,inactive
same,Potency,MKL-1,inactive
same,Potency,MKL-2,inactive
same,Potency,UISO,inactive
same,Potency,WaGa,inactive
Cn1cc(-c2ccc3nnc(Sc4ccc5ncccc5c4)n3n2)cn1,Potency,MCC-13,inactive
same,Potency,MCC-26,inactive
same,Potency,MKL-1,inactive
same,Potency,MKL-2,inactive
same,Potency,UISO,inactive
same,Potency,WaGa,inactive
CC1=C[C@@H]2[C@@H]([C@@H](O)C[C@@]3(C)[C@H]2C[C@@H](C)[C@]3(O)C(=O)CO)[C@@]2(C)Cc3cnn(-c4ccccc4)c3C=C12,Potency,MCC-13,inactive
same,Potency,MCC-26,inactive
same,Potency,MKL-1,inactive
same,Potency,MKL-2,inactive
same,Potency,UISO,inactive
same,Potency,WaGa,inactive
same,Potency,CASKI,inactive
NS(=O)(=O)c1cc(Cl)c(Cl)c(S(N)(=O)=O)c1,Potency,MCC-13,inactive
same,Potency,MCC-26,inactive
same,Potency,MKL-1,inactive
same,Potency,MKL-2,inactive
same,Potency,UISO,inactive
same,Potency,WaGa,inactive
same,Potency,C33A,inactive
same,Potency,CASKI,inactive
same,Potency,Es-2,inactive
same,Potency,HeLa,inactive
same,Potency,Hek293T,inactive
same,Potency,JEG-3,inactive
same,Potency,OV90,inactive
same,Potency,PA-1,inactive
same,Potency,SKOV3,inactive
same,Potency,Tov-21-G,inactive
same,Potency,Tov112D,inactive
same,"activity, negative = cell killing","[1]; at 20 µM (top of the series), tumour line C",4.89%
same,"activity, negative = cell killing","[1]; at 21.2 µM (top of the series), tumour line B",-0.766%
same,"activity, negative = cell killing","[1]; at 21.2 µM (top of the series), tumour line D",5.15%
same,"activity, negative = cell killing","[1]; at 21.3 µM (top of the series), tumour line A",-15%
Cc1cnc(Nc2cccc(CN3CCOCC3)c2)nc1Nc1cccc(S(=O)(=O)NC(C)(C)C)c1,Potency,MCC-13,inactive
same,Potency,MCC-26,inactive
same,Potency,MKL-1,inactive
same,Potency,MKL-2,inactive
same,Potency,UISO,inactive
same,Potency,WaGa,inactive
same,Potency,C33A,inactive
same,Potency,Es-2,inactive
same,Potency,Hek293T,inactive
same,Potency,JEG-3,inactive
same,Potency,OV90,inactive
same,Potency,SKOV3,0.794 µM (active)
Cc1c(C(=O)Nc2ccc(N3C[C@@H](C)O[C@@H](C)C3)nc2)cccc1-c1ccc(OC(F)(F)F)cc1,Potency,MCC-13,inactive
same,Potency,MCC-26,inactive
same,Potency,MKL-1,inactive
same,Potency,MKL-2,inactive
same,Potency,WaGa,inactive
same,Potency,C33A,inactive
same,Potency,CASKI,inactive
same,Potency,Es-2,inactive
same,Potency,HeLa,inactive
same,Potency,Hek293T,inactive
same,Potency,JEG-3,inactive
same,Potency,OV90,inactive
same,Potency,SKOV3,inactive
same,Potency,Tov-21-G,inactive
same,Potency,Tov112D,inactive
CN1CC(=O)N2C(Cc3c([nH]c4ccccc34)[C@H]2c2ccc3c(c2)OCO3)C1=O (some centres not stated),Potency,MCC-13,inactive
same,Potency,MCC-26,inactive
same,Potency,MKL-1,inactive
same,Potency,MKL-2,inactive
same,Potency,UISO,inactive
same,Potency,WaGa,inactive
same,"activity, negative = cell killing","[1]; at 45.9 µM (top of the series), tumour line B",-5.44%
same,"activity, negative = cell killing","[1]; at 45.9 µM (top of the series), tumour line D",-11.4%
same,"activity, negative = cell killing","[1]; at 46.1 µM (top of the series), tumour line C",-21.6%
same,Potency,[1]; tumour line A,11.2 µM (active)
CNC(=O)c1cc(COc2nnc(Nc3ccc(Cl)cc3)c3ccoc23)ccn1,Potency,MCC-13,inactive
same,Potency,MCC-26,inactive
same,Potency,MKL-1,inactive
same,Potency,MKL-2,inactive
same,Potency,WaGa,inactive
